# RecA splice inh = blocks M. tuberculosis RecA intein splicing | P9WHJ3 | cell-free RecA intein splicing, fluorescence | inhibition, % (no concentration beside the values) | 290,000 compounds, 0.75% hits | AID 2221; in the data active = inhibition above about 30%;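 also: 0% = vehicle wells and 100% = reference inhibitor control wells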
# Mtb FBA inh = inhibitors of M. tuberculosis fructose-bisphosphate aldolase; 360,000 compounds, 2.3% hits; inhibition, % at 1 µM; P9WQA3; purified M. tuberculosis FBA, fluorescence read-out; in the data active = inhibition above about 27%;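 also: 0% = vehicle and 100% = reference inhibitor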
# Mtb UGM inh = inhibitors of M. tuberculosis UDP-galactopyranose mutase. inhibition, % at 10 µM. 320,000 compounds, 0.06% hits. purified UGM, fluorescence polarization probe displacement; in the data active = inhibition above about 10%, passing the limit was not always enough
# Rv3671c protease = inhibits the M. tuberculosis serine protease Rv3671c. P9WHR9. inhibition, % at 5.96 µM. 320,000 compounds, 0.048% hits; in the data active = inhibition above about 38%;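 also: extracellular domain of Rv3671c used as enzyme; 0% = enzyme with DMSO and 100% = no enzyme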
# Target sequence (P9WHR9 whole entry, looked up, the tested form may be a part): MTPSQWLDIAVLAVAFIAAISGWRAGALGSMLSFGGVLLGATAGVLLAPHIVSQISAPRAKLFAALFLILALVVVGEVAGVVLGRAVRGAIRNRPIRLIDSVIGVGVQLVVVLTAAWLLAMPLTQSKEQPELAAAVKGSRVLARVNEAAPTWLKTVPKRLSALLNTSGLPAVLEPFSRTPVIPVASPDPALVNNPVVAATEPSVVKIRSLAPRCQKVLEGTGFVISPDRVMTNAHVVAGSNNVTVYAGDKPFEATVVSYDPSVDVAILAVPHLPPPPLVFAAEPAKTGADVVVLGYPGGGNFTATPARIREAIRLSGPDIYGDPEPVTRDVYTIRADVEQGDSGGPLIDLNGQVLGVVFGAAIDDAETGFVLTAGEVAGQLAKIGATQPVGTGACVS
# GDH-TPI inh = GDH-TPI coupled enzyme inhibition counter-screen. GDH-TPI coupled enzyme counterscreen, NADH absorbance. inhibition, % at 4.8 µM. 360,000 compounds, 1.2% hits; in the data active = inhibition above about 30%;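 also: 0% = DMSO wells and 100% = wells lacking the enzyme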
# Mtb betalactam = beta-lactam sensitization of Mtb H37Rv | 330,000 compounds, 0.27% hits | M. tuberculosis H37Rv growth with meropenem, percent inhibition | inhibition, % at 25 µM;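 also: growth measured after seven days incubation then overnight dye step; 0% = bacteria only wells and 100% = bacteria with antibiotic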
# GFP chromo cs = counter-screen GFP chromophore formation inhibition; 2,100 compounds, 83% hits; shares compounds with RecA splice inh; EC50, µM; cell-free GFP chromophore formation, fluorescence; AID 434968
# An asterisk follows results filed as active; i = inactive; . = no result shown. Shown are actives, neighbours in structure and some others; about 4% of the full set was active somewhere. Unless noted, no rule for the calls is given here.
SMILES,RecA splice inh,Mtb FBA inh,Mtb UGM inh,Rv3671c protease,GDH-TPI inh,Mtb betalactam,GFP chromo cs
CCc1nnc(NC(=O)c2nc(S(=O)(=O)Cc3cccc(C)c3)ncc2Cl)s1,75*,0,1,-19,17,9,16*
CCN(CC)CCN1C(=O)c2cccc3cc(N)cc(c23)C1=O,46*,2,5,0,16,1,0.42*
COc1ccc(-c2cc(C(F)(F)F)nc(S(=O)(=O)CCCC(=O)Nc3cccc(O)c3)n2)cc1OC,62*,0,.,.,9,.,19*
Cc1cc(OC(=O)c2ccccc2)n(CCC#N)n1,85*,0,1,-72,5,-7,11*
Cc1[nH][nH]c(=O)c1C(c1ccc(F)cc1)c1c(C)[nH][nH]c1=O,98*,3,1,-7,-4,10,0.62*
CNC1=C(N(C(C)=O)c2ccc(Br)cc2)C(=O)c2ccccc2C1=O,73*,-6,5,-135,16,-5,13*
N#Cc1c(Cl)c(Cl)c2nnc(-c3ccc(Br)cc3)n2c1Cl,49*,.,1,0,.,-2,5.1*
O=C(c1c[nH]c(C(=O)C(Cl)(Cl)Cl)c1)c1ccc(F)cc1Cl,54*,10,-2,-11,5,70,23*
COc1cccc(/C=C2\SC(=S)N(CCC(=O)N3CCCCC3CCO)C2=O)c1 (stereo unspecified),2,-4,-1,-11,21,34,.
CCC(C)n1c(=N)c(C#N)cc2c(=O)n3cccc(C)c3nc21 (stereo unspecified),i,20,2,0,1,1,.
CC1=NN(c2ccccc2)C(=O)C1CCC#N (stereo unspecified),.,-4,.,.,3,.,.
O=C(c1[nH]c(C(F)(F)F)nc1-c1ccccc1)N1CCC(Cc2ccccc2)CC1,.,2,.,.,.,.,.
COc1ccc(CNC(=S)Nc2ccc3nc(N4CCN(C)CC4)cc(C)c3c2)cc1,-2,4,1,2,14,73,.
O=[N+]([O-])c1cccc(-c2ccc(/C=N/NC(=S)Nc3cccc(F)c3)o2)c1,-1,-3,-2,0,13,0,.
Cn1c(=O)[nH]c(=O)c2c1nc([N+](=O)[O-])n2Cc1ccccc1,62*,3,0,8,15,100,17*
COc1ccc(Cn2c(N)c(C(=O)NCc3ccco3)c3nc4ccccc4nc32)cc1OC,.,3,0,-106,18,60,.
O=c1cc(-c2cccc3ccccc23)[nH][nH]1,93*,1,2,6,-1,-10,3.5*
Cc1nn(-c2ccccc2)c2c1C1(C(=O)N3c4c(cccc41)C(C)CC3(C)C)C(C#N)=C(N)O2 (stereo unspecified),49*,-5,0,-7,15,3,9.7*
CCOC(=O)c1sc2ncn(CC(=O)Nc3cc(C)on3)c(=O)c2c1C,.,4,.,6,1,0,.
Nc1ccc2nc(-c3cccc(-c4nc5ccc(N)cc5[nH]4)n3)[nH]c2c1,11,-1,-3,1,18,4,.
Cc1cc2oc(=O)c3c(c2cc1OC(=O)c1ccco1)CCCC3,-2,4,-6,7,14,0,.
Cc1ccc(C[n+]2c(-c3ccc(C)cc3)cc(-c3ccc(C)cc3)cc2-c2ccc(C)cc2)cc1,56*,21,-2,-2,8,100,14*
O=C(NCCc1cccc(Cl)c1)c1ccc(OC2CCN(Cc3ccccn3)CC2)cc1,5,5,.,.,14,.,.
O=C(O)/C=C/C(=O)Nc1ccc(SC(F)(F)C(F)(F)C(F)(F)F)cc1,67*,-5,1,-6,-3,-6,37*
CCN(CC)CCOc1ccc(/C(=C(\Cl)c2ccccc2)c2ccccc2)cc1,36*,5,3,5,1,99,18*
NS(=O)(=O)c1ccc(N=Nc2ccc(=O)[nH]c2O)cc1,73*,-25,2,-45,2,-2,10*
Cc1cccc(NC(=O)c2ncn3c2C(=O)N[C@H](C)C3)c1,.,1,.,.,.,.,.
Cc1c(C(=O)N/N=C/c2ccccc2)sc(=S)n1C,1,-2,0,-5,23,-5,.
O=C(c1ccc2nc(Cc3cccc(Cl)c3)oc2c1)N1CCC(O)CC1,42*,0,0,4,-1,-7,>38
COc1ccc(/C=C2\Oc3cc(OC(=O)N4CCOCC4)ccc3C2=O)c(OC)c1,-7,-4,3,-7,31*,2,.
